An excerpt weighted towards active compounds, which were near 22% of everything screened.
CYP2C9 inhib – blockers of cytochrome P450 2C9 activity – biochemical, luminescence, ADME assay, primary screen. P11712. CYP2C9 Supersomes, luciferin-H conversion. inhibition, % at 5 µM. hit rate 20% among 96,000. AID 777, 2007;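 active = blocking of liver enzyme CYP2C9 beyond about 50% at 5 µM, limit read from the data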
E-sel TNF inh – E-selectin induction blockers in HUVEC – imaging, immunofluorescence, high content, primary screen; HUVEC TNFa-induced E-selectin immunofluorescence; inhibition, % at 2 µM; hit rate 0.71% among 120,000; AID 1246, 2008;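 active = inhibition above the batch mean plus 3 SD, and confirmed as a hit on visual image review, cut at about 43% in these data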
CYP2C9 act – human CYP2C9 activators, primary screen, biochemical, luminescence | Cytochrome P450 2C9 (Homo sapiens), P11712 | recombinant CYP2C9, luciferin-H conversion; stronger effect = higher value; factor 1 = untreated enzyme, 0 = blocked | activation factor at 5 µM | hit rate 1.4% among 96,000;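 active = activation factor of 2 or more for CYP2C9 at a 5 µM dose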
CYP2C19 activ – human CYP2C19 activators, primary screen, biochemical, luminescence. recombinant CYP2C19, luciferin-H EGE luminescence; stronger effect = higher value; 0 = fully inhibited enzyme, 1 = untreated enzyme. activation factor at 5 µM. 96,000 tested, under 10 active. AID 1025, 2008;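 active = activation factor of at least 2 at 5 µM in the primary screen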
Target sequence (P33261 whole entry, looked up): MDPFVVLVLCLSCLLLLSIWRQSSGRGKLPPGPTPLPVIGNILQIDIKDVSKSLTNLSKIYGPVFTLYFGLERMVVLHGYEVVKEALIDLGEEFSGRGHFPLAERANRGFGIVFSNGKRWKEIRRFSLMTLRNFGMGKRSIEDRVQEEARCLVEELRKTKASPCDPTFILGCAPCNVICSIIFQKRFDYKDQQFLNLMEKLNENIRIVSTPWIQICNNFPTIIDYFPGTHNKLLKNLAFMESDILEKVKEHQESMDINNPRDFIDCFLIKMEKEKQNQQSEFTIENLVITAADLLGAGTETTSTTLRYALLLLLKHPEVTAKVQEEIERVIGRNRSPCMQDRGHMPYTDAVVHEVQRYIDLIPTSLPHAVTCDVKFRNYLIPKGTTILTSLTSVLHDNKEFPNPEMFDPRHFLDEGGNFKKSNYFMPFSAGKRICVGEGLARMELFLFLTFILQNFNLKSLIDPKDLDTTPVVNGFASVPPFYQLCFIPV
cytoskel mod – modifiers of F-actin cytoskeleton organization, primary screen, imaging, HUVEC, phalloidin staining, high-content imaging | HUVEC TNFa F-actin phalloidin imaging | inhibition, % at 2 µM | hit rate 0.18% among 91,000;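 active = inhibition above the batch mean plus 3 SD and confirmed as a hit by visual image inspection, cut at about 30% in these data, passing the limit was not always enough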
CYP2C19 inh – blockers of cytochrome P450 2C19 activity – biochemical, luminescence, ADME assay, primary screen | P33261 | CYP2C19 Supersomes, luciferin-H EGE luminescence, 30 min | inhibition, % at 5 µM | hit rate 21% among 96,000 | AID 778, 2007;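 active = CYP2C19 inhibition above a set limit at 5 µM in the primary screen, cut at about 50% in these data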
Numbers stand for hits; - = inactive; . = no result given.

SMILES | CYP2C9 inhib | E-sel TNF inh | CYP2C9 act | CYP2C19 activ | cytoskel mod | CYP2C19 inh
COc1ccc(NC(=O)CN(C)CC(=O)Nc2cccc(F)c2)cc1Cl | . | - | . | . | . | .
O=C(CN1CCN(S(=O)(=O)c2ccc3ccccc3c2)CC1)N1CCc2ccccc2C1 | - | - | - | - | - | -
COC(=O)CCn1nc(-c2ccc(C)cc2)c2ccccc2c1=O | . | - | . | . | . | .
CC(C)(C)C1CCC2(CC1)C(C#N)=C(SCC(=O)NC1CCCCC1)NC(=O)C2C#N (stereo not given) | 92 | - | - | - | - | -
COC(=O)CSc1nnc(-c2ccc3c(c2)OCO3)n1C | - | - | - | - | - | -
CSCC[C@H](NC(=O)C1CCN(S(=O)(=O)c2ccc(C)cc2)CC1)C(=O)NCC1CCCO1 (stereo not given in full) | - | - | - | - | - | -
COc1ccc(-c2c3c(nc4sc(C(=O)Nc5cc(C)on5)c(N)c24)CCC3)cc1 | 50.8 | - | - | - | - | -
C/C(=N/Oc1nc(C)cc(C)n1)c1ccc(Cl)cc1Cl | - | - | - | - | . | -
O=C(c1ccccc1)c1nn(-c2ccc(Cl)cc2)c(=O)cc1C(F)(F)F | 53.0 | - | - | - | . | 74.9
COc1cc(/C=C/C(=O)O)cc(S(=O)(=O)N(C)CCO)c1OC | - | - | - | - | - | -
O=C(CNc1cc(S(=O)(=O)N2CCOCC2)ccc1N1CCCC1)N1CCc2ccccc21 | . | - | . | . | . | .
COc1ccccc1N1CCN(C(c2ccccn2)c2nnnn2C2CCCCC2)CC1 (stereo not given) | - | - | - | - | - | -
CC(=O)c1cc(F)c(N2CCN(C(=O)c3ccco3)CC2)cc1C | - | - | - | - | - | 60
CCCCn1nc(CC(=O)O)c2ccccc2c1=O | - | - | - | - | . | 69.4
N#CCCN/N=C(/Cc1nc2ccccc2[nH]1)c1cccc(Cl)c1 | 63 | - | - | - | - | 86
COc1ccccc1N(CC(N)=O)S(=O)(=O)c1ccc(C)cc1 | - | - | - | - | - | -
COc1ccc(-c2cc(-c3c(O)c(OC)c4occc4c3OC)[nH]n2)cc1 | 90 | - | - | - | . | 70
CC(=O)c1ccc2c3c(cccc13)CC2 | - | - | 3.6 | - | - | -
c1ccc(OCCn2cnc3ccccc32)cc1 | - | - | - | - | - | -
CCOC(=O)C1CCN(C(C)=C2C(=O)c3ccccc3C2=O)CC1 | - | - | - | - | - | -
Cc1ccc(S(=O)(=O)NCCCN2CCOCC2)cc1C | . | - | . | . | - | .
O=C(Nc1ccccc1C(=O)NC(Cc1ccccc1)C(=O)NC1CCCCCC1)c1ccccc1 (stereo not given) | 71.4 | - | - | - | - | -
O=C(CSc1nnc(Nc2ccccc2F)s1)c1cc2ccccc2o1 | . | - | . | . | . | .
O=C(Cc1cccs1)N1CCN(c2cccc(Cl)c2)CC1 | . | - | . | . | . | .
O=C(c1ccco1)N1CCN(Cc2cccc(F)c2)CC1 | - | - | - | - | - | -
SMILES | CYP2C9 inhib | E-sel TNF inh | CYP2C9 act | CYP2C19 activ | cytoskel mod | CYP2C19 inh
Cc1nc(CCNC(=O)Cc2ccc(Cl)cc2)cs1 | - | - | - | - | - | 56.3
O=C(NCCCn1ccnc1)c1ccc(Br)c(S(=O)(=O)N2CCOCC2)c1 | 95 | - | - | - | - | 53
COCCOC(=O)C1=C(C)NC(=O)NC1c1cn(-c2ccccc2)nc1-c1cccs1 (stereo not given) | 70 | - | - | - | - | 76
CCOC(=O)C1CCN(C(=O)CSc2nnc(-c3ccco3)n2-c2ccccc2)CC1 | 53.9 | - | - | - | - | 53.1
COc1cccc(N=C2SC(C(=O)Nc3ccccc3F)CC(=O)N2C)c1 (stereo not given) | 62 | . | - | - | - | -
CCOC(=O)c1c2n(c3c(NCc4ccccc4)ncnc13)CCCC2 | 77 | - | - | - | - | -
O=S(=O)(Nc1cccc(-c2cn3ccsc3n2)c1)c1ccc(F)cc1 | 79 | . | - | - | - | 69
CCn1c(C(C)NC(=O)c2ccc(Cl)cc2)n[nH]c1=S (stereo not given) | . | - | . | . | . | .
Cc1ccc(NC(=O)Nc2ccc3c(c2)N(C)C(=O)CS3)nc1 | . | 94 | . | . | - | .
COc1ccc(-n2ncc3c(NCc4ccco4)ncnc32)cc1 | - | - | - | - | - | -
C=CCn1c(SC(C)C(=O)NCc2ccc3c(c2)OCO3)nc2scc(-c3ccccc3)c2c1=O (stereo not given) | 80 | . | - | - | - | 76
CCN1CCN(C(c2ccc(OC)c(OC)c2)c2nnnn2C(C)(C)C)CC1 (stereo not given) | - | - | - | - | . | -
COc1ccc(CNc2cc([N+](=O)[O-])ccc2OC)cc1 | 74.7 | - | - | - | - | 52.4
Cc1ccc(S(=O)(=O)N/N=C/c2cn(C)nc2C)cc1 | 64 | - | - | - | - | 51
Cc1ccccc1OCc1nnc(SCC(=O)Nc2ccc3c(c2)OCO3)n1C | - | . | - | - | - | 76
CCN(CC)CCNC(=O)c1cn(CC)c2ccc(S(=O)(=O)N(C)C)cc2c1=O | - | . | - | - | - | -
CCOC(=O)c1ccccc1NC(=O)CSc1nc(N)cc(N)n1 | . | - | . | . | - | .
Cc1ccc2[nH]cc(CCNC(=O)c3cccnc3)c2c1 | 64.2 | - | - | - | - | 87.8
COC(=O)C1=C(C)NC(=O)CC1c1cc2c(cc1Br)OCO2 (stereo not given) | 71 | - | - | - | . | 82
CCN(C1CCCCC1)S(=O)(=O)c1ccc(S(=O)(=O)NCc2ccncc2)cc1 | 100 | - | - | - | - | 84
Clc1ccc(SCc2cc(-c3ccc(Cl)cc3)on2)cc1 | - | - | - | - | - | -
CC1CCN(CC(=O)NC(=O)NCc2ccccc2)CC1 | . | - | . | . | . | .
COc1ccc(-c2cc3ccccc3n2CC(O)CN2CCN(CCO)CC2)cc1 (stereo not given) | - | - | - | - | - | -
CN(c1ccccc1)S(=O)(=O)c1ccc(C(=O)OCC(=O)N2CCOCC2)cc1 | - | - | - | - | - | 55
COc1ccc(NC(=O)Nc2ccccc2OC)cc1 | - | - | - | - | - | 87
C=CCNC(=O)CN(c1ccccc1OCC)S(=O)(=O)c1ccc(C)cc1 | 68 | - | - | - | - | 66
CC1=C(C(=O)OCC(C)C)C(c2cccc(F)c2)N2C(=O)C(C)SC2=N1 (stereo not given) | 75 | . | - | - | . | 75
COc1cc(C(=O)N2CCCc3ccccc32)cc(OC)c1OC | . | - | . | . | - | .
